Laboratory results: ChEMBL document CHEMBL1961873, “Compounds: GSK PKIS; Assays: Nanosyn kinase panel” (2012)

Key:
[1] = molecular target: T1, Serine/threonine-protein kinase Nek9 (Homo sapiens) (UniProt Q8TD19); details: at 1 µM;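 note: each value is a mean percent inhibition of NEK9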
T1 sequence (whole entry): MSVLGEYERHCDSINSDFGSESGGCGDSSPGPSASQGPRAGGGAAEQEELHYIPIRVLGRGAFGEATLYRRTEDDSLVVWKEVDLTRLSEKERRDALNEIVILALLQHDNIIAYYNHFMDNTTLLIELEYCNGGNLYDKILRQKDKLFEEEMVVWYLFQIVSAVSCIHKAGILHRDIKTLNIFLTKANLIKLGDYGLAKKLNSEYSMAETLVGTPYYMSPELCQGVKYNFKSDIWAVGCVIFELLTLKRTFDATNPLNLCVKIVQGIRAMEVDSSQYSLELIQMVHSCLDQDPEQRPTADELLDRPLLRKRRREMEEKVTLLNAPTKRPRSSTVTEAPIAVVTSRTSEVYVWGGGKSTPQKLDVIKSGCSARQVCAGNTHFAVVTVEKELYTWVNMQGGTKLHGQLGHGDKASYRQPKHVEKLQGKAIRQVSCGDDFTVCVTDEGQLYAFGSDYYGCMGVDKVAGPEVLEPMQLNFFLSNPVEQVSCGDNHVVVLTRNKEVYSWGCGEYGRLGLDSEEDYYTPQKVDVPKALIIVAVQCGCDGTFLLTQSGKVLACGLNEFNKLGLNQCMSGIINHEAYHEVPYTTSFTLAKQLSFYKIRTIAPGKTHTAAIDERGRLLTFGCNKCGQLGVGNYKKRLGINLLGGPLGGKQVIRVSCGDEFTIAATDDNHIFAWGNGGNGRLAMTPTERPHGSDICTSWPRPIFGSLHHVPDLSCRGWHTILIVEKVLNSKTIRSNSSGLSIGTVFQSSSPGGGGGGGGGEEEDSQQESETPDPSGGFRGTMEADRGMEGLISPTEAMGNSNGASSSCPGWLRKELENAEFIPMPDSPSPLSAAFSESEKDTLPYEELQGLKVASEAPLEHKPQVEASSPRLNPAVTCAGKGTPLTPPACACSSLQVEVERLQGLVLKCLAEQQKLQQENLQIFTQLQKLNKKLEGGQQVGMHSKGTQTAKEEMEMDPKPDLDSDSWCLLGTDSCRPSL

[2] = molecular target: T2, Dual specificity protein kinase TTK (Homo sapiens) (UniProt P33981); details: at 0.1 µM
T2 sequence (whole entry): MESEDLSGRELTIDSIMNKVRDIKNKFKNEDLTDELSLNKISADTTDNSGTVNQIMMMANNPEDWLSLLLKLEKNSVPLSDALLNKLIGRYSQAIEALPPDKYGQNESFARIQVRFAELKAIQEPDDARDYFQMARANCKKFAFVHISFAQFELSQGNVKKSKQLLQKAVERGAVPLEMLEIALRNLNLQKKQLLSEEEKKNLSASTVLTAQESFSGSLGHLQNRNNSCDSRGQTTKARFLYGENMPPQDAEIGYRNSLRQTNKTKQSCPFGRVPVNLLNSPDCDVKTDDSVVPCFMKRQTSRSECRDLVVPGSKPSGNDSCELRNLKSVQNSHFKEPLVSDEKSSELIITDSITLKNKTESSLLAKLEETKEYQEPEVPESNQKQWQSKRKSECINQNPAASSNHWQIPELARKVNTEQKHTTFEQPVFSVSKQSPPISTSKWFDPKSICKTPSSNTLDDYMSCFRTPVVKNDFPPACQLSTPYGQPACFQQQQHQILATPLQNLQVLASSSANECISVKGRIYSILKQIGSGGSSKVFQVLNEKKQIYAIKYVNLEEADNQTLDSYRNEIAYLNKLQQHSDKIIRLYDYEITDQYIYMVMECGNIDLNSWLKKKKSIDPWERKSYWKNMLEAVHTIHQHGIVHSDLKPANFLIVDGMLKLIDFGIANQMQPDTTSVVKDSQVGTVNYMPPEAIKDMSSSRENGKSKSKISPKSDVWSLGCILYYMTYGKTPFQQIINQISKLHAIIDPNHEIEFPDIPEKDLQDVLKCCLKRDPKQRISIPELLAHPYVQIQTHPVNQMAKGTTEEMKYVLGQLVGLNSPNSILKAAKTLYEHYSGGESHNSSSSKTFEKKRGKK

[3] = system: T3, Receptor-type tyrosine-protein kinase FLT3 (Homo sapiens), P36888 [D835Y]; details: at 1 µM
T3 sequence (whole entry): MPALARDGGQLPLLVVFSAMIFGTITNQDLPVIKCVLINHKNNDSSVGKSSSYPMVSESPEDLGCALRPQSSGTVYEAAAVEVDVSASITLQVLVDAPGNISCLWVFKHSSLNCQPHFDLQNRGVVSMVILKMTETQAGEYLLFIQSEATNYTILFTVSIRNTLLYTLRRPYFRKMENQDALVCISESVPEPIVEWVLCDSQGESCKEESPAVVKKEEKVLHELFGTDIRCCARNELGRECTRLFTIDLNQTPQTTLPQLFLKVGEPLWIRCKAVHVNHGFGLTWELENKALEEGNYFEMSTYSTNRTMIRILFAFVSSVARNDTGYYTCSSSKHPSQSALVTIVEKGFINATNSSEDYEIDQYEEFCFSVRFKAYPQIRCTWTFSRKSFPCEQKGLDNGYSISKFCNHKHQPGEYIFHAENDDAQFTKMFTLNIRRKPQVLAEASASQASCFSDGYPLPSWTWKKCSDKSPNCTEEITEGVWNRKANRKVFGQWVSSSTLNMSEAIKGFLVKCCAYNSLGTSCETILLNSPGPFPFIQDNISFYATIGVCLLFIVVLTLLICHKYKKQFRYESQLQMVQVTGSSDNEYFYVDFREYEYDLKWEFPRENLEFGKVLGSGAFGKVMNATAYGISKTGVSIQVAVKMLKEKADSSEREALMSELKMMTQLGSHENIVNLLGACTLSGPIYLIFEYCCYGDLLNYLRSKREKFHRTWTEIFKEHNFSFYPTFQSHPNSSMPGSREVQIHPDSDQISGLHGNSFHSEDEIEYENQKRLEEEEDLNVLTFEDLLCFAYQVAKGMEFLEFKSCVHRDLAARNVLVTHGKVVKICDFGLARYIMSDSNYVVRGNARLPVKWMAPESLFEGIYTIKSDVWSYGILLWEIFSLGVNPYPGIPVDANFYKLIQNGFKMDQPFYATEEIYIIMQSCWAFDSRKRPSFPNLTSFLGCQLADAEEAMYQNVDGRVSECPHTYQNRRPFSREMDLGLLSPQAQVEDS

[4] = molecular target: Vascular endothelial growth factor receptor 3 (Homo sapiens) (UniProt P35916); details: at 0.1 µM
Vascular endothelial growth factor receptor 3 (Homo sapiens), sequence (P35916 whole entry): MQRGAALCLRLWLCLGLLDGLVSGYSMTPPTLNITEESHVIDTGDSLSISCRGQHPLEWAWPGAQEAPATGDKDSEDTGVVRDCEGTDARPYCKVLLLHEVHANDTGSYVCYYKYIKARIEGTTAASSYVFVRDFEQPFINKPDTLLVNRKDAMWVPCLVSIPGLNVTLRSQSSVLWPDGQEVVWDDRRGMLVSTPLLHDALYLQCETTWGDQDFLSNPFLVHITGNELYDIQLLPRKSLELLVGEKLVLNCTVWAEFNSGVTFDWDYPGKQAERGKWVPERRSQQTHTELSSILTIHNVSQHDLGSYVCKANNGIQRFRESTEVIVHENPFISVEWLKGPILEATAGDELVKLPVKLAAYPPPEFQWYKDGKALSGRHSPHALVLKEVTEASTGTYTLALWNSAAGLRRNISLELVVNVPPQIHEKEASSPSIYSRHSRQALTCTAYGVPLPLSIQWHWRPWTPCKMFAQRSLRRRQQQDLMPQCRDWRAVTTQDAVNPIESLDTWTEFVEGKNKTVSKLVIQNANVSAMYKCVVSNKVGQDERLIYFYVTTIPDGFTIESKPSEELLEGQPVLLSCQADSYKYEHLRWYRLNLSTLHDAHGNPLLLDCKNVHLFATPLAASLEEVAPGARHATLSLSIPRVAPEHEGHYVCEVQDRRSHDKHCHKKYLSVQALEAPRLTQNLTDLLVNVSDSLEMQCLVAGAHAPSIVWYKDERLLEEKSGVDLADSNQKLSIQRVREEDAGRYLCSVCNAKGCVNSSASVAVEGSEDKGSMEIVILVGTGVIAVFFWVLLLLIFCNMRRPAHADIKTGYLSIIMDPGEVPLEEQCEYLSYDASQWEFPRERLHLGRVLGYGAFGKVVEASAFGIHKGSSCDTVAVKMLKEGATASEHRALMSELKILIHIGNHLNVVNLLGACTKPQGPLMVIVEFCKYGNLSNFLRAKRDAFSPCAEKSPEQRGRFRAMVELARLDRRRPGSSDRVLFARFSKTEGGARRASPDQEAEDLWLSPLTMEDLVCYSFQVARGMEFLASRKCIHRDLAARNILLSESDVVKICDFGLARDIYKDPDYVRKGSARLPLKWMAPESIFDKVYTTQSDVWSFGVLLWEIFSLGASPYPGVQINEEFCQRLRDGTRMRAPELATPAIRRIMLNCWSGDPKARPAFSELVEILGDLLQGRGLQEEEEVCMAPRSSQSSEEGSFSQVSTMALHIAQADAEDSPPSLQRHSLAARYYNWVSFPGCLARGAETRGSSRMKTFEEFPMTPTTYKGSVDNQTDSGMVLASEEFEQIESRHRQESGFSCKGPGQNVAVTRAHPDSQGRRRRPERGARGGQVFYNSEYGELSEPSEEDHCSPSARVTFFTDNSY

[5] = molecular target: Vascular endothelial growth factor receptor 3 (Homo sapiens) (UniProt P35916); details: at 1 µM
[6] = molecular target: Macrophage colony-stimulating factor 1 receptor (Homo sapiens) (UniProt P07333); details: at 0.1 µM
[7] = molecular target: Macrophage colony-stimulating factor 1 receptor (Homo sapiens) (UniProt P07333); details: at 1 µM
[8] = molecular target: Tyrosine-protein kinase Fyn (Homo sapiens) (UniProt P06241); details: at 0.1 µM
Tyrosine-protein kinase Fyn (Homo sapiens), sequence (P06241 2-537 limits assumed): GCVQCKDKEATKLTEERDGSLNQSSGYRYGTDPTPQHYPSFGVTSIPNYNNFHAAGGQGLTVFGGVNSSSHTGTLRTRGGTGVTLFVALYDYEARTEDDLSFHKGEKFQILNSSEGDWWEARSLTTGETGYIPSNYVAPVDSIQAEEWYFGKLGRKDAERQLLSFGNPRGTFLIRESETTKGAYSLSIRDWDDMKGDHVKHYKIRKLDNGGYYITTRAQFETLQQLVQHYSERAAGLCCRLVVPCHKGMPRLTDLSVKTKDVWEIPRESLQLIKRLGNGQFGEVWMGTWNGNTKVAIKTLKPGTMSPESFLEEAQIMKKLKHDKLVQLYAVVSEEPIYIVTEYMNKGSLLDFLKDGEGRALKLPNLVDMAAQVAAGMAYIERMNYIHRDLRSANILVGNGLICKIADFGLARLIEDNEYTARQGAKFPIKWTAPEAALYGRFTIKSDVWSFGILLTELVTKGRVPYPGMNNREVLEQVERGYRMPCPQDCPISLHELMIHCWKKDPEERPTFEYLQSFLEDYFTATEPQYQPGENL

[9] = molecular target: Tyrosine-protein kinase Fyn (Homo sapiens) (UniProt P06241); details: at 1 µM
[10] = molecular target: Tyrosine-protein kinase HCK (Homo sapiens) (UniProt P08631); details: at 0.1 µM
Tyrosine-protein kinase HCK (Homo sapiens), sequence (P08631 2-526 limits assumed): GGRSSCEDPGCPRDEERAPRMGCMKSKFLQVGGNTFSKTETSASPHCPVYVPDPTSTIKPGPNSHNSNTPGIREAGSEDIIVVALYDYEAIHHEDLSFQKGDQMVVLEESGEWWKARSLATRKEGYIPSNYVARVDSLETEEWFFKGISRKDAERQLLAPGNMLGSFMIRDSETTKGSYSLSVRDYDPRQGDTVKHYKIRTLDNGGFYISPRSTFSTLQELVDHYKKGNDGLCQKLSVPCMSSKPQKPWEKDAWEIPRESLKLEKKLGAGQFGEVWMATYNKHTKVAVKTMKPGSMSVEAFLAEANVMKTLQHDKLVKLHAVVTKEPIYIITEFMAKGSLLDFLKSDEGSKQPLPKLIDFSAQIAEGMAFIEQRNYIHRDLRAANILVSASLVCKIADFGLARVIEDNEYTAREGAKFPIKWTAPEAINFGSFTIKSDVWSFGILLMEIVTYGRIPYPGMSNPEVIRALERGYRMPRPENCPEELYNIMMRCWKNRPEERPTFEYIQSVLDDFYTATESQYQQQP

[11] = molecular target: Tyrosine-protein kinase HCK (Homo sapiens) (UniProt P08631); details: at 1 µM
[12] = molecular target: Insulin-like growth factor 1 receptor (Homo sapiens) (UniProt P08069); details: at 0.1 µM
Insulin-like growth factor 1 receptor (Homo sapiens), sequence (P08069 31-736 limits assumed): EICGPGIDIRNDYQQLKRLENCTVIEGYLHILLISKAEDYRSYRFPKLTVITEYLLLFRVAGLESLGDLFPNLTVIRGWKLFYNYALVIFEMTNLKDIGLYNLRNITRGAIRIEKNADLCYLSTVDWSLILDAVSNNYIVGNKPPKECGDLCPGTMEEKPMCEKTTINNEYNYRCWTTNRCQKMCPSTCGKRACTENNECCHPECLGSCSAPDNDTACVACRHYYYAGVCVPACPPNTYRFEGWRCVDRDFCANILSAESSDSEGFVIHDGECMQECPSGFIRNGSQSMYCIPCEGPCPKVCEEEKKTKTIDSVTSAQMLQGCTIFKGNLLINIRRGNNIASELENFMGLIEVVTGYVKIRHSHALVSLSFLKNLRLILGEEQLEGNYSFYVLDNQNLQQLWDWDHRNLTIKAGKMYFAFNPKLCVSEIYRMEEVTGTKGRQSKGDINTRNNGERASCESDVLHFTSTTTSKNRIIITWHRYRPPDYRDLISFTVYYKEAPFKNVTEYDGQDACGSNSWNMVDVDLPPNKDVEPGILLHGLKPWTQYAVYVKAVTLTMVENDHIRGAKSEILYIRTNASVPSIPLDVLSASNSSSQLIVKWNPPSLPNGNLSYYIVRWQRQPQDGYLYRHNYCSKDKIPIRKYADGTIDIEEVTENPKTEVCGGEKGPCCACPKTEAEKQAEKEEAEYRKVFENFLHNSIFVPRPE
Insulin-like growth factor 1 receptor (Homo sapiens), sequence (P08069 741-1367 limits assumed): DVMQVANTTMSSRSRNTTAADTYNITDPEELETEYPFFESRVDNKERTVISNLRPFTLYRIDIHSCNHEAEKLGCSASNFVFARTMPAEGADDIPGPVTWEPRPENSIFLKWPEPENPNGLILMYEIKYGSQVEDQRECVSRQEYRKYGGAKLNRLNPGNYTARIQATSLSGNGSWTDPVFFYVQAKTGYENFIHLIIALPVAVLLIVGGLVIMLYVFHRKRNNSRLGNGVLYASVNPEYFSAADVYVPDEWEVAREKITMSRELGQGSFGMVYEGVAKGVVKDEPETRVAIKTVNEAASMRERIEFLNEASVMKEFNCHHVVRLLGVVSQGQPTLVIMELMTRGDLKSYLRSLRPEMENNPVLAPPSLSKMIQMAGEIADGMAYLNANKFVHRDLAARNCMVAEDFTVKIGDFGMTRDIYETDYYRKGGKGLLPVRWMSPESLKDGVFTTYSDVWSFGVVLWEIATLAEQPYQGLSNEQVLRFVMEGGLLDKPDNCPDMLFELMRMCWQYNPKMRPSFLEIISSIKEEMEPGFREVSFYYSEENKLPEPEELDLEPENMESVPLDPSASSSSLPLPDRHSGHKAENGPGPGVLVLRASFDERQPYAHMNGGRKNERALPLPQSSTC

[13] = molecular target: Insulin-like growth factor 1 receptor (Homo sapiens) (UniProt P08069); details: at 1 µM
[14] = molecular target: Insulin receptor (Homo sapiens) (UniProt P06213); details: at 0.1 µM
[15] = molecular target: Insulin receptor (Homo sapiens) (UniProt P06213); details: at 1 µM
[16] = molecular target: Insulin receptor-related protein (Homo sapiens) (UniProt P14616); details: at 0.1 µM
Insulin receptor-related protein (Homo sapiens), sequence (P14616 27-742 limits assumed): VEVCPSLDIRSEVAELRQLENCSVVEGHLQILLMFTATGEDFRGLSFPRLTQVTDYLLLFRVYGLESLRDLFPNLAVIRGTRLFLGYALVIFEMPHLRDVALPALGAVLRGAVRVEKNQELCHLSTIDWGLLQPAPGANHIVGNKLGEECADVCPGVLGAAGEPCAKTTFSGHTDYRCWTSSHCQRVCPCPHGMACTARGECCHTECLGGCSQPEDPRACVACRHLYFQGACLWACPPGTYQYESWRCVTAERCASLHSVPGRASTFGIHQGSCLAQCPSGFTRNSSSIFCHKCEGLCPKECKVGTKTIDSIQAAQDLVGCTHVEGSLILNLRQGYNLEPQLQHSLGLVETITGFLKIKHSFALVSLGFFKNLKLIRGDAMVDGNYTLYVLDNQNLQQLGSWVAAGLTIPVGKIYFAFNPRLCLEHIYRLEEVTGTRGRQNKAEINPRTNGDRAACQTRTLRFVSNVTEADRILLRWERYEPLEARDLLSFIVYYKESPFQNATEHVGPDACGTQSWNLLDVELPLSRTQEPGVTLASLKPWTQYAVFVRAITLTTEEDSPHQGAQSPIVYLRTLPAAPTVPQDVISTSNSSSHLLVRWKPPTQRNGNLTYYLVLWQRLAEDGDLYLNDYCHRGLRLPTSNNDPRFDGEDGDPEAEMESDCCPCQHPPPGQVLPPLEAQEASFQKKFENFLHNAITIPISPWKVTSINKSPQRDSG
Insulin receptor-related protein (Homo sapiens), sequence (P14616 747-1297 limits assumed): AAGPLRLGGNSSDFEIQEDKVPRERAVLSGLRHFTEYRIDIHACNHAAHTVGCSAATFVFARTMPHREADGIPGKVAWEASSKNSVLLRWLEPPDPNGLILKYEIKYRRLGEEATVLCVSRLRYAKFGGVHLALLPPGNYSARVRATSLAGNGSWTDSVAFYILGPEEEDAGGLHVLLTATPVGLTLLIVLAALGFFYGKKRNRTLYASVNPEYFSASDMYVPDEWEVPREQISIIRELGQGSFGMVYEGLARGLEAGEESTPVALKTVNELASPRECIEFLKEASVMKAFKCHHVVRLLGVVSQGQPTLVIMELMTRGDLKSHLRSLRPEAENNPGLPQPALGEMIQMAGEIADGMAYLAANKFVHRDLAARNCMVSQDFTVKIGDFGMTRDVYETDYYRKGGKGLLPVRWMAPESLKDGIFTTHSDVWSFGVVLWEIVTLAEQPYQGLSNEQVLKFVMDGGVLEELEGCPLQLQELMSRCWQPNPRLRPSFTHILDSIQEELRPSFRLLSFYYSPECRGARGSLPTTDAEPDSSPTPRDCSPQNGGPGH

[17] = molecular target: Insulin receptor-related protein (Homo sapiens) (UniProt P14616); details: at 1 µM
[18] = molecular target: T4, Tyrosine-protein kinase ITK/TSK (Homo sapiens) (UniProt Q08881); details: at 0.1 µM;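 note: mean percent inhibition of ITK from the GSK PKIS screen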
T4 sequence (whole entry): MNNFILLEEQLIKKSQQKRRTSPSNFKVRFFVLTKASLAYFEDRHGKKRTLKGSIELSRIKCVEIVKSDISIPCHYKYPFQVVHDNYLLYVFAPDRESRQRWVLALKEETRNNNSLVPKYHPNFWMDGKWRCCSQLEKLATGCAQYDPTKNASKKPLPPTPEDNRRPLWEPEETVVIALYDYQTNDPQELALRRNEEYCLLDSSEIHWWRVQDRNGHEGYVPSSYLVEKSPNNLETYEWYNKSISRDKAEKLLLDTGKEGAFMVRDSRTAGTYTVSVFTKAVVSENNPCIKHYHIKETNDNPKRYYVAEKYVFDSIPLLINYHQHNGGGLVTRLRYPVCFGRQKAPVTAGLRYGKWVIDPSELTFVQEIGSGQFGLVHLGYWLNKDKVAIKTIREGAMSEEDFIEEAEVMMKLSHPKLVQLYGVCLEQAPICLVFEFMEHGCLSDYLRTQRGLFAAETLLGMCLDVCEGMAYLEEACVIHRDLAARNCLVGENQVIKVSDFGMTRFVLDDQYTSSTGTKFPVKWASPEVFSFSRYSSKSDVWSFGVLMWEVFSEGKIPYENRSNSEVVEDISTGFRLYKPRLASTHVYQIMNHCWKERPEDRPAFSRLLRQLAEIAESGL

[19] = molecular target: Serine/threonine-protein kinase PLK1 (Homo sapiens) (UniProt P53350); details: at 0.1 µM
[20] = molecular target: Serine/threonine-protein kinase PLK1 (Homo sapiens) (UniProt P53350); details: at 1 µM

SMILES | inhibition [1] | inhibition [2] | inhibition [3] | inhibition [4] | inhibition [5] | inhibition [6] | inhibition [7] | inhibition [8] | inhibition [9] | inhibition [10] | inhibition [11] | inhibition [12] | inhibition [13] | inhibition [14] | inhibition [15] | inhibition [16] | inhibition [17] | inhibition [18] | inhibition [19] | inhibition [20]
COc1cc2ncn(-c3cc(OCCc4ccccc4)c(C(N)=O)s3)c2cc1OC | 6.63% | 1.17% | 1.07% | 1.49% | 21% | -0.81% | 4.7% | 2.91% | 2.86% | 2.34% | 11.2% | 1.99% | 2.07% | 2.51% | 0.56% | 2.17% | 2.64% | 1.33% |  | 
COc1cc2ncn(-c3cc(OCc4cccs4)c(C(N)=O)s3)c2cc1OC | 28.4% | 4.76% | 1.62% | -6.1% | 34.7% | 1.28% | 11.7% | -2.3% | 10.6% | 4.48% | 23.4% | -8.52% | -6.38% | -0.44% | 2.03% | 0.43% | 1.63% | -1% |  | 
C[C@@H](Oc1cc(-n2cnc3ccc(OC4CCN(C)CC4)cc32)sc1C(N)=O)c1ccccc1Cl | 97.2% | 6.06% | 12.2% | -3.01% | 13.8% | 3.34% | 16.3% | -3.18% | -4.42% | 6.15% | 13% | -9.14% | 0.05% | 10.4% | -1.99% | 2.49% | 3.03% | -2.4% |  | 
CCc1nccc2c1nc(-c1nonc1N)n2CC | 2.52% | 3.28% | -1.94% | -0.59% | 3.19% | -0.59% | 1.95% | 2.96% | 0.11% | 11.6% | 16.3% | -0.66% | 2.4% | 0.64% | 0.74% | -0.83% | -1.07% | 0.88% | 0.58% | 1.55%
CCS(=O)(=O)c1ccc(OC)c(Nc2ncc(-c3cccc(-c4ccccc4F)c3)o2)c1 | -0.99% | 0.9% | 45% | 41% | 82.8% | 4.55% | 27.2% | 47.1% | 85.6% | 16.9% | 64.4% | 2.3% | 3.39% | 2.01% | 1.9% | -1.45% | -0.35% | 0.42% | 20.4% | 
Cc1nnc(-c2ccc(C)c(-c3ccc(C(=O)NCc4ccc(Cl)cc4)cc3)c2)o1 | 11.6% | 11.7% | -0.11% | -5.22% |  | 2.43% | 0.83% | -2.42% | -1.62% | 4.39% | 5.02% | -3.42% | -3.35% | 5.65% | 6.19% | 1.93% | 1.98% | -2.09% | 3.2% | 4.52%
Fc1ccc(-c2c(-c3ccncc3)nc3n2CCS3)cc1 | 4.81% | 5.74% | -4.22% | -5.59% |  | 1.54% | 1.37% | -3.03% | 0.5% | 2.36% | 4.87% | -4.27% | -5.03% | 5.99% | 6.13% | 0.59% | 0.48% | -2.9% | 2.99% | 2.94%
CN(C)c1ccc2c(c1)/C(=C/Nc1ccc(S(N)(=O)=O)cc1)C(=O)N2 | 4.93% | 5.45% | 33.6% |  | 55% | 4.82% | 18.8% | 2.68% | 13.1% | 4.88% | 20.5% | 9.21% | 11.9% | 3.88% | 6.31% | 0.97% | 3.14% | 1.03% | 2.05% | 2.41%
Fc1ccc(-c2ncn(C3CCNCC3)c2-c2ccnc(Oc3ccc(F)c(F)c3)n2)cc1 | 6.01% | 10.3% | -6.12% | -4.95% | -7.54% | 1.11% | 7.56% | -4.18% | -4.44% | 5.11% | 4.68% |  | -4.9% | -2.06% | 0.24% | 3.04% | 2.75% | -3.95% | 3.45% | 2.6%
COc1cc(Nc2ncc3c(C)nc(-c4cccc(Oc5ccccc5)c4)n3n2)cc(OC)c1OC | 81.4% | 3.03% | 20.2% | -1.15% | 0.93% | 1.83% | 22.3% | 1.2% | 8.45% | 3.59% | 5.25% | 3.82% | 5.13% | 5.22% | 8.16% | 2.99% | 3.66% | 0.96% |  | 
CS(=O)(=O)CCNCc1ccc(-c2ccc3ncnc(Nc4ccc(OCc5ccccc5)c(Br)c4)c3c2)o1 | 5.79% | 11.1% | -0.11% | -7.55% | -9.98% | -1.9% | 6.06% | -0.04% | 1.37% | 7.33% | 10.2% |  | -5.4% | 2.87% | 1.17% | 2.56% | 2.95% | -4.12% | 3.69% | 3.81%
